Measurements taken from PubChem BioAssay AID1159580 (chemical genetic matrix, 2015).
Where “and” joins values, the source holds several entries; their conditions need not be identical. Equal entries are not always repeated. Among all 5,500 compounds or so, about 2,000 (36%) were called active. About 18% were inconclusive and are not listed. Rule as the data show it: active = normalized growth mostly below about 0.91 (no sharp cut-off); inconclusive = no clear call, values can overlap the other calls; inactive = mostly above about 0.92. This is one part of the list.

Test: chemical genetic growth profiling, strain panel (AID 1159580);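 also: tested at 20 µM; growth read once vehicle control cultures reached saturation at 30 °C; 1 = growth at the plate median or of vehicle wells; lower values mean less growth of the strain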
Settings: growth OD

Measured: normalized growth

CN1C2CCC1CC(OC(c1ccccc1)c1ccccc1N)C2 (stereo unspecified)
inactive: S. cerevisiae deletion strains, locus YJR075W, strain HOC1, stronger effect = lower value 0.997 and 1.08 | S. cerevisiae deletion strains, locus YKL009W, strain mrt4, stronger effect = lower value 1.03 | S. cerevisiae deletion strains, locus YKL068W, stronger effect = lower value 1.01 | S. cerevisiae deletion strains, locus YKL085W, strain MDH1 (second series), stronger effect = lower value 1 | S. cerevisiae deletion strains, locus YKL085W, strain MDH1, stronger effect = lower value 1 | S. cerevisiae deletion strains, locus YKL160W, strain elf1, stronger effect = lower value 1 | S. cerevisiae deletion strains, locus YKL190W, strain CNB1, stronger effect = lower value 1 | S. cerevisiae deletion strains, locus YKR001C, strain vps1, stronger effect = lower value 1.02 | S. cerevisiae deletion strains, locus YKR026C, strain gcn3, stronger effect = lower value 0.99 | S. cerevisiae deletion strains, locus YKR091W, strain srl3, stronger effect = lower value 0.996 | S. cerevisiae deletion strains, locus YLL001W, strain dnm1, stronger effect = lower value 1.01 | S. cerevisiae deletion strains, locus YLL026W, stronger effect = lower value 0.982 | S. cerevisiae deletion strains, locus YLL041C, strain sdh2, stronger effect = lower value 1 | S. cerevisiae deletion strains, locus YLR027C, strain aat2, stronger effect = lower value 0.986 | S. cerevisiae deletion strains, locus YLR039C, strain RIC1, stronger effect = lower value 1.02 | S. cerevisiae deletion strains, locus YLR058C, strain SHM2, stronger effect = lower value 1 | S. cerevisiae deletion strains, locus YLR102C, strain apc9, stronger effect = lower value 1.01 | S. cerevisiae deletion strains, locus YLR113W, strain HOG1, stronger effect = lower value 1.05 | S. cerevisiae deletion strains, locus YLR221C, strain rsa3, stronger effect = lower value 0.998 | S. cerevisiae deletion strains, locus YLR258W, strain gsy2, stronger effect = lower value 1 | S. cerevisiae deletion strains, locus YLR262C, strain YPT6 (second series), stronger effect = lower value 1.03 | S. cerevisiae deletion strains, locus YLR262C, strain YPT6, stronger effect = lower value 1.02 | S. cerevisiae deletion strains, locus YLR268W, strain sec22, stronger effect = lower value 1.01 | S. cerevisiae deletion strains, locus YLR320W, strain mms22, stronger effect = lower value 0.994 | S. cerevisiae deletion strains, locus YLR330W, strain CHS5, stronger effect = lower value 1.01 | S. cerevisiae deletion strains, locus YLR342W, strain FKS1 (second series), stronger effect = lower value 1.02 | S. cerevisiae deletion strains, locus YLR342W, strain FKS1, stronger effect = lower value 0.994 | S. cerevisiae deletion strains, locus YLR357W, strain rsc2, stronger effect = lower value 0.979 | S. cerevisiae deletion strains, locus YLR370C, strain arc18, stronger effect = lower value 0.978 | S. cerevisiae deletion strains, locus YLR371W, strain rom2, stronger effect = lower value 1.01 | S. cerevisiae deletion strains, locus YLR384C, strain iki3, stronger effect = lower value 1 | S. cerevisiae deletion strains, locus YLR418C, strain cdc73, stronger effect = lower value 0.994 | S. cerevisiae deletion strains, locus YML016C, strain PPZ1, stronger effect = lower value 1 | S. cerevisiae deletion strains, locus YML032C, strain rad52, stronger effect = lower value 1.03 | S. cerevisiae deletion strains, locus YML120C, strain ndi1, stronger effect = lower value 0.988 | S. cerevisiae deletion strains, locus YML124C, strain tub3, stronger effect = lower value 1.02 | S. cerevisiae deletion strains, locus YMR058W, strain fet3, stronger effect = lower value 1 | S. cerevisiae deletion strains, locus YMR078C, strain ctf18, stronger effect = lower value 1.02 | S. cerevisiae deletion strains, locus YMR125W, strain sto1, stronger effect = lower value 0.992 | S. cerevisiae deletion strains, locus YMR129W, stronger effect = lower value 0.997 | S. cerevisiae deletion strains, locus YMR205C, strain PFK2, stronger effect = lower value 0.981 | S. cerevisiae deletion strains, locus YMR223W, strain ubp8, stronger effect = lower value 1.01 | S. cerevisiae deletion strains, locus YMR231W, strain pep5, stronger effect = lower value 0.999 | S. cerevisiae deletion strains, locus YMR263W, strain SAP30, stronger effect = lower value 0.999 and 1 | S. cerevisiae deletion strains, locus YMR307W, strain GAS1, stronger effect = lower value 1 | S. cerevisiae deletion strains, locus YNL067W, strain RPL9B, stronger effect = lower value 1.01 | S. cerevisiae deletion strains, locus YNL071W, strain lat1, stronger effect = lower value 1 | S. cerevisiae deletion strains, locus YNL128W, strain TEP1, stronger effect = lower value 0.993 | S. cerevisiae deletion strains, locus YNL153C, strain GIM3, stronger effect = lower value 1 | S. cerevisiae deletion strains, locus YNL175C, strain NOP13, stronger effect = lower value 1.01 | S. cerevisiae deletion strains, locus YNL183C, strain NPR1, stronger effect = lower value 0.92 | S. cerevisiae deletion strains, locus YNL197C, strain WHI3, stronger effect = lower value 1.02 | S. cerevisiae deletion strains, locus YNL209W, strain ssb2, stronger effect = lower value 1.01 | S. cerevisiae deletion strains, locus YNL224C, strain SQS1, stronger effect = lower value 1.03 | S. cerevisiae deletion strains, locus YNL233W, strain BNI4, stronger effect = lower value 1.01 | S. cerevisiae deletion strains, locus YNL248C, strain rpa49, stronger effect = lower value 0.995 | S. cerevisiae deletion strains, locus YNL250W, strain rad50, stronger effect = lower value 1.02 | S. cerevisiae deletion strains, locus YNL271C, strain bni1, stronger effect = lower value 1 | S. cerevisiae deletion strains, locus YNL298W, strain CLA4, stronger effect = lower value 1.01 | S. cerevisiae deletion strains, locus YNL307C, strain MCK1, stronger effect = lower value 1 | S. cerevisiae deletion strains, locus YNL322C, strain KRE1 (second series), stronger effect = lower value 1 | S. cerevisiae deletion strains, locus YNL322C, strain KRE1, stronger effect = lower value 0.996 | S. cerevisiae deletion strains, locus YNR049C, strain mso1, stronger effect = lower value 0.996 | S. cerevisiae deletion strains, locus YNR052C, strain pop2, stronger effect = lower value 1.01 | S. cerevisiae deletion strains, locus YOL006C, strain TOP1, stronger effect = lower value 0.986 | S. cerevisiae deletion strains, locus YOL012C, strain htz1 1.61 | S. cerevisiae deletion strains, locus YOL147C, strain pex11, stronger effect = lower value 1.02 | S. cerevisiae deletion strains, locus YOR001W, strain rrp6, stronger effect = lower value 1.01 | S. cerevisiae deletion strains, locus YOR061W, strain CKA2, stronger effect = lower value 1.01 | S. cerevisiae deletion strains, locus YOR069W, strain VPS5, stronger effect = lower value 1 | S. cerevisiae deletion strains, locus YOR070C, strain gyp1, stronger effect = lower value 1.01 | S. cerevisiae deletion strains, locus YOR080W, strain dia2, stronger effect = lower value 0.985 | S. cerevisiae deletion strains, locus YOR083W, strain WHI5 (second series), stronger effect = lower value 1.02 | S. cerevisiae deletion strains, locus YOR083W, strain WHI5, stronger effect = lower value 1 | S. cerevisiae deletion strains, locus YOR106W, strain vam3, stronger effect = lower value 1.01 | S. cerevisiae deletion strains, locus YOR136W, strain idh2, stronger effect = lower value 1.03 | S. cerevisiae deletion strains, locus YOR144C, strain elg1, stronger effect = lower value 1.01 | S. cerevisiae deletion strains, locus YOR184W, strain ser1, stronger effect = lower value 1.04 | S. cerevisiae deletion strains, locus YOR231W, strain MKK1, stronger effect = lower value 0.977 | S. cerevisiae deletion strains, locus YOR265W, strain rbl2, stronger effect = lower value 1.01 | S. cerevisiae deletion strains, locus YOR270C, strain vph1, stronger effect = lower value 1.03 | S. cerevisiae deletion strains, locus YOR290C, strain snf2, stronger effect = lower value 1.01 | S. cerevisiae deletion strains, locus YOR316C, strain cot1, stronger effect = lower value 1.02 | S. cerevisiae deletion strains, locus YPL051W, strain arl3, stronger effect = lower value 0.989 | S. cerevisiae deletion strains, locus YPL055C, strain LGE1, stronger effect = lower value 1.01 | S. cerevisiae deletion strains, locus YPL078C, strain atp4, stronger effect = lower value 1.01 | S. cerevisiae deletion strains, locus YPL106C, strain sse1, stronger effect = lower value 0.957 | S. cerevisiae deletion strains, locus YPL240C, strain hsp82, stronger effect = lower value 1.02 | S. cerevisiae deletion strains, locus YPL241C, strain CIN2, stronger effect = lower value 0.998 and 1 | S. cerevisiae deletion strains, locus YPL256C, strain CLN2, stronger effect = lower value 0.986 | S. cerevisiae deletion strains, locus YPR119W, strain clb2, stronger effect = lower value 0.999 | S. cerevisiae deletion strains, locus YPR141C, strain kar3, stronger effect = lower value 1.02 | S. cerevisiae deletion strains, locus YPR163C, strain tif3, stronger effect = lower value 1.03 | S. cerevisiae deletion strains, locus YPR167C, strain met16, stronger effect = lower value 1.02 | S. cerevisiae deletion strains, strain wtn01, stronger effect = lower value 1.02 | S. cerevisiae strains, strain wild type, stronger effect = lower value 0.984
